These results are taken from PubChem BioAssay (NCI).

Compounds without any hit were thinned out: in the full panel of roughly 83,000, 20% have a hit.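 Plates (96-well) were seeded with cells, treated with compound at one concentration, and incubated for 48 hours before percent growth was determined.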 Values without a mark were called inactive. Active and inactive are the calls of the source. The calls were made as follows: active = growth percent below 10; inactive = the rest.

The test has as its system HL-60(TB) leukemia. Briefly: NCI-60 one-dose screen, 48 h (100 = growth as untreated, 0 = no growth, -100 = all killed). Particulars: 10 µM unless noted.
For the compound `O=C(/C=C/C12c3ccccc3C(c3ccccc31)C1C(=O)N(c3ccccc3)C(=O)C12)c1ccccc1` (centres undefined), the growth was 10.5%.
Under `COc1ccc2c(c1)C(c1c[nH]c3ccccc13)(c1c[nH]c3ccccc13)CCO2` stands 41.2%; under `CC(=O)Oc1ccccc1C(=O)/C=C/c1cccc([N+](=O)[O-])c1`, 17.3%; under `O=C(N/N=C/c1ccc(Cl)cc1)c1ccccc1Nc1cccc(C(F)(F)F)c1`, 84.7%.
For `COc1nc(N)nc2c1ncn2C1OC(CO)CC1O` (centres undefined), the growth was 98.9%.
Under `COc1ccc(CNC(=O)c2c(C)n([O-])c3ccccc3[n+]2=O)cc1` stands 101%.
Under `CCn1c(Cc2ccccc2Nc2c(Cl)cccc2Cl)nnc1SCC(=O)NN1C(=O)/C(=C/c2cccc(OC)c2OC)SC1=S` stands 97.5%; under `Cc1ccccc1N1C(c2ccccc2)=NNC12C=CC(=O)c1c(O)cccc12` (centres undefined), 70.2%; under `CN1CCN(c2ccc(-c3ccc4ncc(C#N)c(Nc5ccc(F)c(Cl)c5)c4c3)cn2)CC1`, 38.1%.
In the case of `Clc1ccc2sc(-c3ccccc3)nc2c1`, the growth is 86.2%.
In the case of `N#Cc1c(-c2ccccc2)nc(SCC(=O)N2CCOCC2)[nH]c1=O` it was 55.9%.
Under `N#C/C(=C\N1C(=O)/C(=C/c2cccc([N+](=O)[O-])c2)SC1=S)c1nc2ccccc2s1` stands 94.5%; under `O=[N+]([O-])c1ccc(C2CC(c3ccccc3)=Nc3ccccc3S2)cc1` (centres undefined), 36.1%; under `O=C(N/N=C/c1cc(Cl)ccc1O)c1ccccc1Nc1ccnc(C(F)(F)F)c1`, 39.3%.
For the compound `CCN(CC)S(=O)(=O)c1ccc2[nH]c(=O)cc(C(=O)Nc3ccc(OC)cc3OC)c2c1`, the growth is 101%.
In the case of `CC1=C(C(=O)OCc2ccccc2)C(c2ccc3c(c2)OCO3)n2c(nc3ccccc32)N1` (centres undefined) it was -14.7% (active); in that of `CCOC(=O)C1=C(C)NC(SCc2nnc(-c3ccc(Cl)cc3)o2)=NC1c1ccc(Cl)cc1` (centres undefined), 21.4%.
Turning to `O=C(O)c1cn(C2CC2)c2cc(N3CCN(Cc4cc(Cl)ccc4O)CC3)c(F)cc2c1=O`, the growth is 46.4%.
In the case of `NC1(N)C=CC2=C(C=C1)C1(N)C3=C(C=CC(N)(N)C=C3)N2C2(N)C3=C(C=CC(N)(N)C=C3)N1C1=C2C=CC(N)(N)C=C1` it was -2.73% (active); in that of `CSC1=Nc2c(c(C)c(-c3ccccc3)n2CCCC(=O)O)C2=NC(=O)C[C@H](C)N12`, 93.2%; in that of `O=Nc1ccc(O)cc1`, 77%.
In the case of `COc1cc(C(O)C2C(=O)OCC2C2(c3ccc4c(c3)OCO4)SCCCS2)cc(OC)c1OC` (centres undefined) it was 91.8%; in that of `O=C(Nc1ccc2ncnc(Nc3ccc(Oc4cccc(F)c4)c(Cl)c3)c2c1)c1ccc(CNCCO)cc1`, 22.3%; in that of `Clc1cc(Cl)cc(-c2cnc3nonc3n2)c1`, 10.9%.
